# PubChem BioAssay (EPA / NIEHS)
# The source made the active and inactive calls. Rule for the calls: active = hit-call score of the fitted dose curve at least 0.9, where 1 is the maximum; inactive = score below 0.9.
# Key:
# Settings in all cases: mRNA level, 48 h; actives raise or lower the signal
# [1] = read-out: Hypoxia-inducible factor 1-alpha (Homo sapiens) (UniProt Q16665); experiment: LTEA_HepaRG_HIF1A: Life Technologies and Expression Analysis (LTEA) Assay for Hypoxia-inducible factor 1 (HIF1A) Trancription factor using HepaRG (AID 2283503)
# Outline: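 Differentiated HepaRG cells in serum-free induction medium exposed 48 h, in duplicate, to 8-point half-log series from 100 uM in 0.5% DMSO. HIF1A mRNA measured by TaqMan qRT-PCR, normalized to ACTB/GAPDH/POLR2A, fitted bidirectionally versus DMSO.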
# [2] = read-out: 3-Hydroxy-3-Methylglutaryl-CoA Synthase 2 (HMGCS2), HMGCS2 (gene 3158); experiment: LTEA_HepaRG_HMGCS2: Life Technologies and Expression Analysis (LTEA) Assay for 3-Hydroxy-3-Methylglutaryl-CoA Synthase 2 (HMGCS2) using HepaRG (AID 2283504)
# Outline: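 HepaRG, plated 48 h then switched to serum-free induction media; cmpd 8-pt, max 100 uM, 1/2-log, 0.5% DMSO, n=2, 48 h. HMGCS2 mRNA by Fluidigm TaqMan qRT-PCR, ACTB/GAPDH/POLR2A norm; bidirectional fit vs DMSO.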
# [3] = read-out: HGF (gene 3082); experiment: LTEA_HepaRG_HGF: Life Technologies and Expression Analysis (LTEA) Assay for Hepatocyte Growth Facto (HGF) using HepaRG (AID 2283505)
# Outline: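 Read-out is HGF transcript level by qRT-PCR, normalized to three housekeeping genes, fitted bidirectionally against 0.5% DMSO vehicle. Human HepaRG cells received test chemicals for 48 h at up to 100 uM.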
# [4] = read-out: Insulin Like Growth Factor 1 (IGF1), IGF1 (gene 3479); experiment: LTEA_HepaRG_IGF1: Life Technologies and Expression Analysis (LTEA) Assay for Insulin Like Growth Factor 1 (IGF1) using HepaRG (AID 2283506)
# Outline: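 HepaRG, plated 48 h, then switched to serum-free induction media; test chemical 8-pt half-log from 100 uM (0.5% DMSO), duplicate, 48 h. Lysis in RLT, TaqMan qRT-PCR, norm. ACTB/GAPDH/POLR2A. Bidirectional fit vs DMSO.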
# [5] = read-out: Intercellular Adhesion Molecule 1 (ICAM1), ICAM1 (gene 3383); experiment: LTEA_HepaRG_ICAM1: Life Technologies and Expression Analysis (LTEA) Assay for Intercellular Adhesion Molecule 1 (ICAM1) using HepaRG (AID 2283507)
# Outline: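 Readout is qRT-PCR mRNA level, normalized to three housekeeping genes and fitted bidirectionally against 0.5% DMSO vehicle. Human HepaRG cultures received compound for 48 h, top concentration 100 uM with half-log dilutions.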
# [6] = read-out: Insulin-like growth factor-binding protein 1 (IGFBP1), IGFBP1 (gene 3484); experiment: LTEA_HepaRG_IGFBP1: Life Technologies and Expression Analysis (LTEA) Assay for Insulin-like growth factor-binding protein 1 (IGFBP1) using HepaRG (AID 2283508)
# Outline: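 Thawed HepaRG cells are plated for 48 h, switched to serum-free induction medium, then dosed in duplicate for another 48 h (100 uM top, half-log steps). Lysates in RLT go to qRT-PCR, and gain or loss of signal is fitted relative to vehicle.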
# [7] = read-out: Interleukin 6 (IL6), IL6 (gene 3569); experiment: LTEA_HepaRG_IL6: Life Technologies and Expression Analysis (LTEA) Assay for Interleukin 6 (IL6) using HepaRG (AID 2283509)
# Outline: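 Differentiated human HepaRG cells, plated 48 h then switched to serum-free induction medium, were exposed in duplicate for 48 h to eight half-log concentrations up to 100 uM in 0.5% DMSO. IL6 mRNA measured by qRT-PCR, normalized to ACTB/GAPDH/POLR2A.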
# [8] = read-out: Interleukin 6 Receptor (IL6R), IL6R (gene 3570); experiment: LTEA_HepaRG_IL6R: Life Technologies and Expression Analysis (LTEA) Assay for Interleukin 6 Receptor (IL6R) using HepaRG (AID 2283510);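 for AC50: TaqMan qRT-PCR signal normalized to ACTB GAPDH and POLR2A housekeeping genes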
# Outline: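 Readout is IL6R transcript level by TaqMan qRT-PCR, normalized to three housekeeping genes and fitted bidirectionally against 0.5% DMSO controls. Human HepaRG cells received chemicals for 48 h in serum-free induction medium, highest concentration 100 uM.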
# [9] = read-out: Potassium channel subfamily K member 1 (KCNK1), KCNK1 (gene 3775); experiment: LTEA_HepaRG_KCNK1: Life Technologies and Expression Analysis (LTEA) Assay for Potassium channel subfamily K member 1 (KCNK1) using HepaRG (AID 2283511)
# Outline: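 Differentiated human HepaRG cells in serum-free induction medium were exposed in duplicate for 48 h to 8 half-log concentrations up to 100 uM in 0.5% DMSO. KCNK1 mRNA was measured by TaqMan qRT-PCR, normalized to ACTB, GAPDH and POLR2A, and fitted bidirectionally versus DMSO.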
# [10] = read-out: Keratin 19 (KRT19), KRT19 (gene 3880); experiment: LTEA_HepaRG_KRT19: Life Technologies and Expression Analysis (LTEA) Assay for Keratin 19 (KRT19) using HepaRG (AID 2283512)
# Outline: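 KRT19 transcript levels, measured by Fluidigm qRT-PCR against three housekeeping genes, are fitted for gain or loss of signal relative to DMSO. Human HepaRG cells receive test chemicals (top 100 uM, half-log steps, 0.5% DMSO) for 48 hours.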
# [11] = read-out: JUN Transcription Factor, JUN (gene 3725); experiment: LTEA_HepaRG_JUN: Life Technologies and Expression Analysis (LTEA) Assay for JUN Transcription Factor using HepaRG (AID 2283513)
# Outline: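 Cells plated 48 h, medium switched to serum-free induction medium, then dosed 48 h (100 uM top, half-log dilutions, 0.5% DMSO). RNA isolated; JUN measured by qRT-PCR against three housekeeping genes; gain or loss fitted relative to DMSO.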
# [12] = read-out: Lipase C (LIPC), LIPC (gene 3990); experiment: LTEA_HepaRG_LIPC: Life Technologies and Expression Analysis (LTEA) Assay for Lipase C (LIPC) using HepaRG (AID 2283514)
# Outline: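 Differentiated human HepaRG cells in serum-free induction medium were exposed in duplicate for 48 h to eight concentrations (top 100 uM, half-log steps, 0.5% DMSO). LIPC mRNA was quantified by TaqMan qRT-PCR, normalized to ACTB, GAPDH and POLR2A, with bidirectional fitting versus DMSO.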
# [13] = read-out: Lipoprotein lipase (LPL), LPL (gene 4023); experiment: LTEA_HepaRG_LPL: Life Technologies and Expression Analysis (LTEA) Assay for Lipoprotein lipase (LPL) using HepaRG (AID 2283515)
# Outline: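 Differentiated human HepaRG cells in serum-free induction medium were exposed in duplicate for 48 h to eight half-log concentrations (top 100 uM) in 0.5% DMSO. LPL mRNA was quantified by TaqMan qRT-PCR, normalized to ACTB, GAPDH and POLR2A.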
# [14] = read-out: MicroRNA 122 (MIR122), gene 406906; experiment: LTEA_HepaRG_MIR122: Life Technologies and Expression Analysis (LTEA) Assay for MicroRNA 122 (MIR122) using HepaRG (AID 2283516); note: the transcript read is the microRNA miR-122
# Outline: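 HepaRG plated 48 h, switched to serum-free induction medium, then treated in duplicate for 48 h (100 uM top, half-log steps, 0.5% DMSO vehicle). RNA isolated, qRT-PCR performed, concentration-response fitted both directions relative to DMSO.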
# [15] = read-out: matrix metalloproteinase-10 (MMP10), MMP10 (gene 4319); experiment: LTEA_HepaRG_MMP10: Life Technologies and Expression Analysis (LTEA) Assay for matrix metalloproteinase-10 (MMP10) using HepaRG (AID 2283517)
# Outline: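 HepaRG, collagen I, ~100,000 cells/well; serum-free induction medium; 48 h exposure, duplicate, 8-pt half-log to 100 uM, 0.5% DMSO. Readout: TaqMan qRT-PCR, normalized to ACTB/GAPDH/POLR2A; bidirectional fit vs DMSO.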
# [16] = read-out: MYC, MYC (gene 4609); experiment: LTEA_HepaRG_MYC: Life Technologies and Expression Analysis (LTEA) Assay for MYC using HepaRG (AID 2283518)
# Outline: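 HepaRG, ~100,000 cells/well, collagen I; 48 h plating; serum-free induction medium; 48 h dosing, duplicate, 100 uM top, half-log, 0.5% DMSO; total RNA → qRT-PCR MYC; gain/loss fit vs DMSO.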
# [17] = read-out: matrix metalloproteinase-3 (MMP3), MMP3 (gene 4314); experiment: LTEA_HepaRG_MMP3: Life Technologies and Expression Analysis (LTEA) Assay for matrix metalloproteinase-3 (MMP3) using HepaRG (AID 2283519)
# Outline: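 Differentiated human HepaRG cells, plated 48 h on collagen I, were exposed in duplicate for 48 h in serum-free induction medium to eight half-log concentrations up to 100 uM in 0.5% DMSO. MMP3 mRNA was quantified by TaqMan qRT-PCR, normalised to ACTB, GAPDH and POLR2A.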
# [18] = read-out: Paternally Expressed 10 (PEG10), PEG10 (gene 23089); experiment: LTEA_HepaRG_PEG10: Life Technologies and Expression Analysis (LTEA) Assay for Paternally Expressed 10 (PEG10) using HepaRG (AID 2283520)
# Outline: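 HepaRG, 48 h post-plating → serum-free induction medium → 48 h chemical exposure (duplicate, 8-pt, max 100 uM, half-log, 0.5% DMSO) → lysis in RLT → TaqMan qRT-PCR for PEG10, ACTB/GAPDH/POLR2A normalisation.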
# [19] = read-out: Protein phosphatase 2A (PPP2R4), PTPA (gene 5524); experiment: LTEA_HepaRG_PPP2R4: Life Technologies and Expression Analysis (LTEA) Assay for Protein phosphatase 2A (PPP2R4) using HepaRG (AID 2283522)
# Outline: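 Readout is PPP2R4 transcript level by microfluidic qRT-PCR after 48 h chemical treatment of human HepaRG liver cells. Concentrations spanned 100 uM downward in half-log steps; gain or loss of signal was fitted relative to DMSO.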
# [20] = read-out: Nuclear factor NF-kappa-B p105 subunit (Homo sapiens) (UniProt P19838); experiment: LTEA_HepaRG_NFKB1: Life Technologies and Expression Analysis (LTEA) Assay for Nuclear Factor Kappa B Subunit 1 (NFKB1) using HepaRG (AID 2283521);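 note: TaqMan qRT-PCR transcript normalised to ACTB GAPDH and POLR2A housekeeping genes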
# Outline: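 NFKB1 transcript was measured by TaqMan qRT-PCR on Fluidigm arrays, normalised to three housekeeping genes and fitted in both directions against 0.5% DMSO. HepaRG cells were dosed in duplicate for 48 h in serum-free induction medium, eight half-log steps from 100 uM.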
# Sequence of Hypoxia-inducible factor 1-alpha (Homo sapiens) (Q16665 whole entry, looked up): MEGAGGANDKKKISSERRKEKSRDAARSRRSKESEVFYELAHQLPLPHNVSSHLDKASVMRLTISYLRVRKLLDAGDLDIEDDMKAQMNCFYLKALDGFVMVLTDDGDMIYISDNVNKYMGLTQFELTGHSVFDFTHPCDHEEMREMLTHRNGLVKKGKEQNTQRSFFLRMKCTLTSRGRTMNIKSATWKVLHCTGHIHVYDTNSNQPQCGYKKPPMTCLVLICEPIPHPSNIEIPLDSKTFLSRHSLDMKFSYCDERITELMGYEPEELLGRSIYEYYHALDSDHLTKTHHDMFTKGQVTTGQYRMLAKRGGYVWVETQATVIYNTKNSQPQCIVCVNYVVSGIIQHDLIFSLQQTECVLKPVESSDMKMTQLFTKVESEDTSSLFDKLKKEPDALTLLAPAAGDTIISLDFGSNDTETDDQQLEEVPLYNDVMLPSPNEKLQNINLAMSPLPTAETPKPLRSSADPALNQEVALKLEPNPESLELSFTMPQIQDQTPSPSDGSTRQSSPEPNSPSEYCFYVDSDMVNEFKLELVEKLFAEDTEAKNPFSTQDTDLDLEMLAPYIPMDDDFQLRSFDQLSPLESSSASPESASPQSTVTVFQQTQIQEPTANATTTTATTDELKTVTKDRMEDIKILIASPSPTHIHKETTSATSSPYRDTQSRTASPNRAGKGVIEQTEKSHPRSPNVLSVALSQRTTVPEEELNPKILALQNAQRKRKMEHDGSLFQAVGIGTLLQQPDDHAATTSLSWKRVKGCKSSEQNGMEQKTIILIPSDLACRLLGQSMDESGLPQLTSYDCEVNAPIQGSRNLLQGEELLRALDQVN
# Sequence of Nuclear factor NF-kappa-B p105 subunit (Homo sapiens) (P19838 whole entry, looked up): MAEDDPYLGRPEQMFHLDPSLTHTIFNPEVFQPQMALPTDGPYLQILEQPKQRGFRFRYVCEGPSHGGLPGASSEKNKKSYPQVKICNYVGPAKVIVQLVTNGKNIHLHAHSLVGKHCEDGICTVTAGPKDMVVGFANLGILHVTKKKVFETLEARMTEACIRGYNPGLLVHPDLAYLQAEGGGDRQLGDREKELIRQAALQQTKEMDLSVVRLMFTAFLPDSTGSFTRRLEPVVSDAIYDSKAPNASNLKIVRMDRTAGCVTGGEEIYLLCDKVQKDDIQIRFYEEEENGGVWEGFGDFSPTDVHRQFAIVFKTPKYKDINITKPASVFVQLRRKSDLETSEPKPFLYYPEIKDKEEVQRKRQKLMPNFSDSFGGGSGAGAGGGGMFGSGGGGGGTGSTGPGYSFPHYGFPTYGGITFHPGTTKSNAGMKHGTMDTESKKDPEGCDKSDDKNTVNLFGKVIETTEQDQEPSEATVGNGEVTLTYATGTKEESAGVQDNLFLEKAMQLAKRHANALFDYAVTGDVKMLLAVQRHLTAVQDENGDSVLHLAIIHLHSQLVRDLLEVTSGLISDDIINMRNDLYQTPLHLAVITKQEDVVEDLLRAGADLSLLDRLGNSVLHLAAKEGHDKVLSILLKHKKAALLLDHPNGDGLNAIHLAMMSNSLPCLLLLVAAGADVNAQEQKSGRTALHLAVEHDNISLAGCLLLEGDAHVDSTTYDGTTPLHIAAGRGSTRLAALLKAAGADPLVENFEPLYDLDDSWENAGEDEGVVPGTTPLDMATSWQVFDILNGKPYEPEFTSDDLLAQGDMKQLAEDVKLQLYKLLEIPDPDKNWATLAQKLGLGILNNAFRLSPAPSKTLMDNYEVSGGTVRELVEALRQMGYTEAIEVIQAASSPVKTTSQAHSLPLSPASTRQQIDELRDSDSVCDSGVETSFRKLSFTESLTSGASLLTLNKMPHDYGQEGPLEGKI
smiles,measurement,setting,value
CC(C)(C)C(O)/C(=C\c1ccc(Cl)cc1Cl)n1cncn1 (configuration not stated),AC50,[1],82.3 µM (active)
same,AC50,[2],30.7 µM (active)
same,outcome,[3],inactive
same,AC50,[4],91.2 µM (active)
same,AC50,[5],50 µM (active)
same,AC50,[6],56.9 µM (active)
same,AC50,[7],94.6 µM (active)
same,AC50,[8],50 µM (active)
same,AC50,[9],71.6 µM (active)
same,outcome,[10],inactive
same,AC50,[11],72.7 µM (active)
same,AC50,[12],21.5 µM (active)
same,AC50,[13],12.4 µM (active)
same,outcome,[14],inactive
same,outcome,[15],inactive
same,outcome,[16],inactive
same,outcome,[17],inactive
same,AC50,[18],62.5 µM (active)
same,AC50,[19],85.9 µM (active)
CC1(C)C(C=C(Cl)Cl)C1C(=O)OC(C#N)c1ccc(F)c(Oc2ccccc2)c1 (configuration not stated),outcome,[1],inactive
same,outcome,[2],inactive
same,outcome,[3],inactive
same,outcome,[4],inactive
same,outcome,[5],inactive
same,outcome,[6],inactive
same,outcome,[7],inactive
same,outcome,[8],inactive
same,outcome,[9],inactive
same,outcome,[10],inactive
same,outcome,[11],inactive
same,outcome,[13],inactive
same,outcome,[14],inactive
same,outcome,[15],inactive
same,outcome,[16],inactive
same,outcome,[17],inactive
same,outcome,[18],inactive
same,outcome,[20],inactive
same,outcome,[19],inactive
CC[C@H](C)[C@H]1O[C@]2(C=C[C@@H]1C)C[C@@H]1C[C@@H](C/C=C(\C)[C@@H](O[C@H]3C[C@H](OC)[C@@H](O[C@H]4C[C@H](OC)[C@@H](O)[C@H](C)O4)[C@H](C)O3)[C@@H](C)/C=C/C=C3\CO[C@@H]4[C@H](O)C(C)=C[C@@H](C(=O)O1)[C@]34O)O2 (tested in a mixture with another compound),AC50,[1],19 µM (active)
same,AC50,[2],16.2 µM (active)
same,outcome,[3],inactive
same,AC50,[4],16 µM (active)
same,AC50,[5],13.6 µM (active)
same,AC50,[6],11.6 µM (active)
same,AC50,[7],18.6 µM (active)
same,AC50,[8],13.9 µM (active)
same,AC50,[9],16.8 µM (active)
same,AC50,[10],7.94 µM (active)
same,AC50,[11],18.8 µM (active)
same,AC50,[13],13.5 µM (active)
same,AC50,[14],7.42 µM (active)
same,AC50,[15],11.7 µM (active)
same,AC50,[16],13.9 µM (active)
same,AC50,[17],40.2 µM (active)
same,AC50,[18],49.3 µM (active)
same,outcome,[20],inactive
same,AC50,[19],47.7 µM (active)
